In the library only some 14% were active in any assay of this set; here they are far more common.
Sm TGR inh = S. mansoni TGR enzyme inhibition. Q962Y6. Potency, µM (highest dose often 114 µM), for the others: at the highest dose activity change, negative = inhibition, actives largely listed as inhibitors. purified TGR, DTNB reduction, TNB absorbance 405 nm. AID 485364. hit rate 3% among 360,000; note: potency is the fitted concentration of half-maximal effect; nearly all actives have a fitted effect of over 60% in size
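First, TGR (20 nM dispensed) and NADPH were mixed with compound. Second, a 15 min room-temperature incubation followed. Third, further NADPH and then DTNB were added to start the reaction. Finally, TNB absorbance was monitored kinetically.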
Pf growth 48h = inhibits P. falciparum growth in the first generation, 48 h; P. falciparum luciferase growth in erythrocytes, 48 h; Potency, µM (highest dose often 28.7 µM), for inactives: at the top dose activity change, negative = inhibition, most hits filed as inhibitors; hit rate 5.9% among 310,000; note: potency is the fitted concentration of half-maximal effect
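Luminescence readout; reporter = integrated firefly luciferase in P. falciparum. RBC culture at 2% hematocrit, 0.1% parasitemia final, 37 C/5% CO2; decreased signal taken as growth inhibition.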
Pf growth 96h = P. falciparum growth inhibition at 96 hours; hit rate 6.9% among 320,000; P. falciparum luciferase reporter growth, 96 h; AID 504834; Potency, µM (top dose mostly 28.7 µM), for inactives: top-dose activity change, negative = inhibition, most hits filed as inhibitors; note: potency is the fitted concentration of half-maximal effect
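96 h incubation, 37 C, 5% CO2, of luciferase-reporter P. falciparum-infected RBCs (2% hematocrit, 0.05% parasitemia final) with test compounds; endpoint luminescence.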
HCMV inh = human cytomegalovirus inhibition; HFF cells, HCMV-luciferase reporter, 72 h; active compounds read low; activity change, negative = inhibition, % at 57.5 µM; hit rate 4.5% among 410,000; in the data active = activity change below about -60%; inconclusive = no clear call, values can overlap the other calls; inactive = above about -39%
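Inhibition of viral replication was scored as loss of reporter luminescence in HFFs infected with HCMV-luciferase (MOI 1 PFU/cell) for 72 h; compounds tested at 2 doses, normalized to buffer and Salinomycin controls.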
FBPA Giardia inh = Giardia lamblia aldolase inhibition. purified Giardia FBPA. A8B2U2. Potency, µM (top dose mostly 59.6 µM), inactives show at the highest dose activity, negative = inhibition, most hits filed as inhibitors. AID 2451. hit rate 0.71% among 290,000; note: potency is the fitted concentration of half-maximal effect; nearly all actives have a fitted effect of over 55% in size
Target sequence (A8B2U2 whole entry, looked up): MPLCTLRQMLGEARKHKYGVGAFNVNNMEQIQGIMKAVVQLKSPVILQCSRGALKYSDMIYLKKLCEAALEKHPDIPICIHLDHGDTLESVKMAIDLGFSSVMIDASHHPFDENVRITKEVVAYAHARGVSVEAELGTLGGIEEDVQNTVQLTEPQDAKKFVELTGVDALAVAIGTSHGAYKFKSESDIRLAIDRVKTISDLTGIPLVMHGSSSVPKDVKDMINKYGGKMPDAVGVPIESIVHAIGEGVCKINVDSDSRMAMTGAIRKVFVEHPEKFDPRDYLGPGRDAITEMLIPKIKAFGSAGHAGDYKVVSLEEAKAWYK
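Giardia FBPA (40 nM reagent) was preincubated 10 min at RT with compound (up to 57.5 uM final), then substrate plus GAPDH/TPI/NAD/arsenate coupling system with diaphorase/resazurin was added; resorufin fluorescence (525/598 nm) was read after 20 min.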
* hit, by the source's call; u = inconclusive; x = not tested or not shown. Unless noted, calls come from the whole dose curve; as a rule, active = well fitted curve in the direction sought with a large enough effect; inconclusive = small, poorly fitted or top-dose-only effect, or another doubt; inactive = no such curve, though single readings can be large; an effect the other way counts as inactive or inconclusive. % is set by controls: 0 for no effect and ±100 for the full control effect.

SMILES	Sm TGR inh	Pf growth 48h	Pf growth 96h	HCMV inh	FBPA Giardia inh
COc1ccc(-c2noc(CCC(=O)Nc3ccc4c(c3)OCCO4)n2)cc1	3.9%	14.6%	0.586µM*	-35.0	-2.3%
CC(N=Cc1cc([N+](=O)[O-])ccc1O)c1ccccc1 (centres undefined)	-5.4%	u	19.6%	54.5	1.7%
Cc1ccccc1CN1CCCN(Cc2ccc(Cl)cc2)S1(=O)=O	3.7%	12.1%	0.0%	-60.0*	-6.2%
Cc1ccc(C(c2nnnn2CCc2ccccc2)N2CCC(C)CC2)cc1 (centres undefined)	0.4%	7.38µM*	0.8%	u	-17.4%
CCOC(=O)c1nnsc1NC(=O)Nc1ccc(OC)cc1	-3.3%	4.15µM*	27.5%	48.1	2.7%
CCc1ccccc1N(C)C(=O)Cc1c(C(=O)O)c(C)cn1C	5.4%	x	x	-1.0	x
O=C(CN1CCN(Cc2ccccc2)CC1)Nc1ccc(Cl)cn1	-33.4%	16.8%	x	0.8	2.7%
CCOc1ccccc1NC(=O)CCS(=O)(=O)c1cccs1	56.2µM*	14.4%	28.9%	15.7	-12.0%
Cc1ccc(NC2=C(NC(=O)c3ccccc3)C(=O)c3ccccc3C2=O)cc1Cl	1.58µM*	0.294µM*	u	u	u
CC(C)COC(=O)N(C)C[C@@H]1OCc2cnnn2CCCC(=O)N([C@@H](C)CO)C[C@H]1C	x	x	x	-25.8	x
C#Cc1ccc([C@H]2C=C(C(=O)N3CCN(Cc4ccccc4)CC3)O[C@@H](OCC)[C@@H]2CCCO)cc1	u	u	10.4µM*	14.8	-4.4%
COc1cc(/C=N/Nc2nc3ccccc3[nH]2)cc(Br)c1OCC(=O)N(C)C	2.3%	0.465µM*	0.465µM*	-38.8	-16.0%
CCc1ccc(NC(=O)C2CCN(c3ncnc4c3nc3n4CCCCC3)CC2)cc1	-12.4%	-16.4%	u	-72.6*	3.3%
O=C(CSc1nnc2c(n1)[nH]c1ccc(F)cc12)NC1CC1	-1.4%	20.5%	3.29µM*	-7.1	-25.6%
Cc1ccc(S(=O)(=O)N2CCCC2CNC(=O)C(=O)NCc2ccc3c(c2)OCO3)cc1 (centres undefined)	x	x	x	-25.7	x
C[C@@H]1C[C@H]2[C@@H]3C[C@H](F)C4=CC(=O)C=C[C@]4(C)[C@@]3(Cl)[C@@H](O)C[C@]2(C)[C@H]1C(=O)COC(=O)C(C)(C)C	-5.7%	1.04µM*	1.0%	31.4	x
O=C(NCc1ccccn1)c1ccc(Br)s1	-8.5%	3.7µM*	x	36.9	0.6%
COc1cccc(C(=O)CN2CCN(S(=O)(=O)c3ccc(Br)cc3)CC2)c1	14.1µM*	-1.6%	53.0%	x	-8.8%
CCCn1c(SCC(=O)Nc2cccc(C(=O)OC)c2)nnc1-c1cccnc1	20.5%	7.3%	10.4µM*	-2.0	-13.8%
Cc1c(C(=O)N2CCN(C3CCS(=O)(=O)C3)CC2)oc2ccc(Cl)cc12 (centres undefined)	2.3%	u	3.1%	-16.8	x
Cc1ccc(C(=O)N2NC(c3ccc(F)cc3)C3C(=O)N(c4ccc(C)cc4)C(=O)C32)cc1 (centres undefined)	-7.0%	25.7%	-9.8%	20.7	0.6%
N#CC[C@H](Cc1ccccc1)N1CCN(CCc2ccccc2)CCC1=O	-21.2%	-44.5%	3.7µM*	-17.7	-3.0%
CSCCC(NS(=O)(=O)c1ccc(C)c(C(=O)O)c1)C(=O)O (centres undefined)	-5.4%	8.0%	38.4%	-63.8*	11.6%
N#CC1=C(N)C(C#N)(C#N)C(c2cccnc2)C2CC(c3ccccc3)CC=C12 (centres undefined)	u	u	11.7µM*	x	-18.0%
O=S(=O)(NCC1CCN(Cc2ccccc2)CC1)c1ccccc1C(F)(F)F	9.0%	-11.0%	-10.0%	-21.2	3.8%
SMILES	Sm TGR inh	Pf growth 48h	Pf growth 96h	HCMV inh	FBPA Giardia inh
Cc1cccc(Nc2nc(Nc3cccc(C)c3)nc(N3CCOCC3)n2)c1	-0.8%	x	x	-14.6	x
Cc1ccc(-n2nc3c(=O)n(CCCC(=O)N4CCC(C(N)=O)CC4)nc(C)c3c2C)cc1	0.4%	10.4µM*	u	-21.9	-2.2%
COc1ccc(N=Nc2n(C)c3ccccc3[n+]2C)cc1	5.01µM*	0.738µM*	0.522µM*	x	u
C=CCN1C(=O)c2ccc(C(=O)N3CCN(S(=O)(=O)c4cccc(Cl)c4)CC3)cc2C1=O	-14.2%	10.4µM*	13.1µM*	-76.3*	x
CSc1ccc(OC2(C)CCN(Cc3ccc(OC(C)C)cc3)C2)cc1 (centres undefined)	x	x	x	9.1	x
CCc1nnc(NS(=O)(=O)c2ccc(NC(=S)NC(=O)c3ccccc3)cc2)s1	39.8µM*	0.0%	40.9%	-18.9	14.1%
O=C(CCC(=O)Nc1nnc(C2CCCCC2)s1)NCC1CCCO1 (centres undefined)	1.3%	x	-28.2%	5.2	0.1%
COc1ccc(CCNC(=O)CSC(=O)c2ccccc2)cc1OC	-27.1%	-21.4%	u	-60.2*	-5.4%
CCN(CC)CCN1C(=O)C(=O)/C(=C(/O)c2ccc(S(=O)(=O)N3CCOCC3)cc2)C1c1ccc(C)cc1 (centres undefined)	-5.8%	-15.0%	-5.7%	u	x
CCOc1ccc(OCC)c(NS(=O)(=O)c2cc(Br)cc3c2N(C(C)=O)C(C)C3)c1 (centres undefined)	2.0%	x	x	-13.0	x
Cc1cc(=O)[nH]c(SCC(=O)Nc2ccc(C(=O)O)cc2)n1	-2.9%	x	3.1%	-24.4	10.2%
Cc1ccc2sc(N(CCCN(C)C)C(=O)CCS(=O)(=O)c3ccccc3)nc2c1C	7.08µM*	39.0%	6.57µM*	0.0	-7.4%
Cc1ccc(S(=O)(=O)NC(C(=O)N2CCOCCOCCOCC2)c2ccccc2)cc1 (centres undefined)	3.8%	1.6%	-12.8%	-1.4	-0.4%
CC(=O)N1CCC2(CCCN(c3ccc(-c4ccccc4)cc3)C2)CC1	x	x	x	x	-20.3%
Cc1noc(C)c1S(=O)(=O)Nc1ccc2c(c1)CC(=O)N([C@H](C)CO)C[C@H](C)[C@H](CN(C)S(=O)(=O)c1ccc(F)cc1)O2	x	x	x	-6.1	x
Cc1ccc(NNc2c(C)nc3ccccc3nc2=O)cc1	x	16.0%	19.5%	-67.0*	2.7%
O=[N+]([O-])c1ccc(N2CCN(c3ccccc3O)CC2)c(Cl)c1	0.9%	u	u	4.8	u
COCCCNC(=O)C1CCN(C(=O)c2cnn(-c3ccccc3)c2-n2cccc2)CC1	10.7%	x	x	0.1	x
CN(CC(=O)Nc1cccc(F)c1)C(=O)Cn1cnc2c1c(=O)n(C)c(=O)n2C	-1.8%	u	31.3%	-6.0	x
CCOC(=O)[C@]12CCCC=C1N(Cc1ccc(Cl)cc1Cl)C(=O)[C@H](CC(=O)N1CCN(C(=O)C3CC3)CC1)C2	x	x	x	2.5	x
CCCC(=O)N1CCN(c2ccc(NC(=O)c3cc4ccccc4o3)cc2)CC1	-4.8%	u	11.1%	-7.3	2.6%
Clc1cccc(CN2CCN(c3ncccn3)CC2)c1Cl	1.6%	19.2%	13.1µM*	u	-24.0%
COc1cccc(-c2nc(CS(=O)(=O)CC(=O)Nc3c(C)cccc3C)c(C)o2)c1	-35.2%	u	u	u	2.2%
